Screening data as filed in PubChem.
RAD52 anneal inh: inhibitors of human RAD52 DNA annealing | P43351 | recombinant RAD52 DNA annealing, FRET fluorescence | inhibition, % at 18.7 µM | 360,000 compounds, 0.46% hits | AID 651710;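 active means every replicate showing at least 50% inhibition; inconclusive means mean inhibition at least 50% but not in every replicate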
Target sequence (P43351 whole entry, looked up): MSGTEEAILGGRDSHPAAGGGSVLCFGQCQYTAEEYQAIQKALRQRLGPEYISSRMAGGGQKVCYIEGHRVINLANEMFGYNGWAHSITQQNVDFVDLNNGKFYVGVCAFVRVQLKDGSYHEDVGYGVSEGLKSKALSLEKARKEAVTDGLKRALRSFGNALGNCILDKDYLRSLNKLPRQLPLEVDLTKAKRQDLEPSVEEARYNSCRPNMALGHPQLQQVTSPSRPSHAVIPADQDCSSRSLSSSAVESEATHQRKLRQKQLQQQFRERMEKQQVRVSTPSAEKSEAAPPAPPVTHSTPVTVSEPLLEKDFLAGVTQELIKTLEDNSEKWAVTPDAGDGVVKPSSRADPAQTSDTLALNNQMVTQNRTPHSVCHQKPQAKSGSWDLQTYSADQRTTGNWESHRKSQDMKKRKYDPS
RAD54 branch: inhibitors of human RAD54 branch migration. Q92698. RAD54 Holliday junction branch migration, FAM/BHQ fluorescence. inhibition, % at 10.4 µM. 360,000 compounds, 0.14% hits;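 active means mean normalized replicate activity at least 40 and at least half of replicates scoring 40 or more; inconclusive means only one of the two criteria met; inactive means mean below 40 and under half of replicates reaching 40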;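 further: inhibitors cause a drop in the FAM fluorescence signal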
EWS-Fli inh: EWS/Fli transcriptional activity inhibition; A673 NR0B1-luciferase reporter, viability-normalised; inhibition, % at 12.6 µM; 350,000 compounds, 0.67% hits; AID 651661;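 active means mean inhibition of at least 50% after viability correction, with every replicate also passing that limit; inconclusive means mean reaches 50% but only one of two replicates passes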;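 further: firefly luciferase signal divided by Alamar Blue viability fluorescence both relative to DMSO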
CFTR F508del cor: correctors of CFTR F508del function in bronchial epithelial cells; activity (quench increase), % at 7.58 µM; 350,000 compounds, 0.36% hits; CFBE cells, YFP halide quenching; stimulated with forskolin plus potentiator P3; % fluorescence drop versus neutral controls; AID 720511;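 active means mean added fluorescence quench of at least 8% versus neutral control, with both replicates also reaching 8%; inconclusive means only one of the mean or replicate conditions met; inactive means mean below 8% and not both replicates reaching 8%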;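 further: cells transiently co-express mutant CFTR-F508del with the halide-sensitive YFP; corrector assay measuring rescue of mutant channel to the surface after 24 h compound exposure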
INS-1E GSIS act: GLuc luminescence reporter in INS-1E cells, primary screen for activators of glucose-dependent secretion of insulin; 370,000 compounds, 0.61% hits; activation, % at 16.6 µM; INS-1E GLuc reporter insulin secretion, 2-3 h; AID 743287;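 active means lowest replicate activation of at least 40%, so every replicate reaches that level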
LGR2 inh: blocks bursicon-induced cAMP signaling via Drosophila LGR2; HEK293 LGR2, CRE-luciferase, bursicon-stimulated, 4 h; inhibition, % at 9.99 µM; 380,000 compounds, 0.35% hits; AID 720647;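 active means drop in luminescence signal, shown as inhibition above about 50% in the replicate tests, limit read from the data, passing the limit was not always enough; inconclusive means probably only some replicates passing the limit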;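 further: agonist challenge used bursicon conditioned medium at about half maximal strength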
DNA binding: DNA binding small molecules; shares compounds with EWS-Fli inh; salmon sperm DNA acridine orange fluorescence polarization; AC35, µM (highest dose often 68 µM); 640 compounds, 2% hits;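 active means fitted curve reaches a 35% signal fall AC35 below twice the sample's top valid tested dose, actives reach about 48 µM in these data; inactive means the rest, including activity in the rising direction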;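 further: lower polarization ratio signals compound binding to DNA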
Of the large screens only hits and unclear results are named; the others gave an inactive call (follow-up assays come after a bar, where shown); ! = a repeat was not active. Sampled rows, rich in hits. Any-hit rate of the full collection: about 1.8%.

CC1CCc2nn(CC(=O)NCc3ccco3)cc2C1 (stereo not drawn)	none
CC(C)C#Cc1cnc2c(c1)C(=O)N([C@H](C)CO)C[C@@H](C)[C@H](CN(C)C(=O)c1ccccc1F)O2	none
COC(=O)C[C@H]1CC[C@@H](NC(=O)Nc2ccc(C(F)(F)F)cc2)[C@H](CO)O1	EWS-Fli inh 69 | DNA binding inactive
Cc1ccc(-c2cc(C#N)c(=O)n(Cc3c(Cl)cccc3Cl)c2)cc1	none (no result: RAD52 anneal inh, EWS-Fli inh, CFTR F508del cor, INS-1E GSIS act, LGR2 inh)
C(=N\Nc1nc2ccccc2[nH]1)/c1ccccn1	EWS-Fli inh 70, LGR2 inh 90 (no result: RAD54 branch) | DNA binding inactive
COc1ccc2[nH]c3c(=O)n(/N=C/c4ccc(OC)c(CN5CCCC5)c4)c(C)nc3c2c1	none
O=C(NC1CCCC1)C(c1ccccc1)n1c(CSCCOc2ccccc2)nc2ccccc21 (stereo not drawn)	EWS-Fli inh 60 (no result: RAD54 branch) | DNA binding inactive
Cn1c(-c2ccccc2F)cc2onc(-c3ccccc3)c2c1=O	none
O=[N+]([O-])c1ccc2c(c1)C(=NO)c1cc(Cl)c(Cl)cc1-2	none (no result: RAD54 branch)
Cc1ccc(CSCCC(=O)NCCc2ccc(Cl)cc2)cc1	none (no result: RAD52 anneal inh, EWS-Fli inh, CFTR F508del cor)
Nc1nc(=S)c2ncn([C@@H]3O[C@H](CO)[C@@H](O)[C@H]3O)c2[nH]1	EWS-Fli inh 53 | DNA binding inactive
CNc1c(NS(=O)(=O)c2ccc(OC)cc2)c(=O)oc2ccccc12	none
CCOc1ccc(-c2cc(CCCC(=O)NCc3ccc(C)cc3)no2)cc1	EWS-Fli inh 61 | DNA binding inactive
COC(=O)c1cccc(Nc2c3c(nc4ccccc24)CCC3)c1	none
COc1ccc2cc(C(c3nnnn3C3CCCCC3)N3CCCCCC3)c3nnnn3c2c1 (stereo not drawn)	none (no result: RAD52 anneal inh, EWS-Fli inh, CFTR F508del cor, INS-1E GSIS act, LGR2 inh)
COc1ccc(C2=Nn3c([n+](C)c4ccccc43)SC2)cc1	EWS-Fli inh 53 (no result: RAD54 branch) | DNA binding inactive
CCc1ccc(S(=O)(=O)c2ccc(-n3nc(C)cc3N)cc2)cc1	EWS-Fli inh 53 (no result: RAD54 branch) | DNA binding inactive
C[C@H]1CN([C@@H](C)CO)C(=O)c2cc(N(C)C)ccc2O[C@@H]1CN(C)Cc1ccc(C(=O)Nc2ccccc2N)cc1	EWS-Fli inh 65 | DNA binding inactive
COc1cccc(-n2c(SCC(=O)Nc3cc(C)on3)nc3ccccc3c2=O)c1	none (no result: RAD52 anneal inh, EWS-Fli inh, CFTR F508del cor, INS-1E GSIS act, LGR2 inh)
C[C@@H]1CN([C@H](C)CO)C(=O)CCCn2nncc2CO[C@H]1CN(C)Cc1ccc(Oc2ccccc2)cc1	EWS-Fli inh 70! | DNA binding inactive
Cc1cc(C)cc(OCC(=O)OCC(=O)Nc2cc(S(=O)(=O)N3CCOCC3)ccc2C)c1	EWS-Fli inh 66 | DNA binding inactive
C[C@H](CO)N1C[C@H](C)[C@H](CN(C)Cc2ccc(C(=O)Nc3ccccc3N)cc2)Oc2ccc(N(C)C)cc2CC1=O	EWS-Fli inh 67 | DNA binding inactive
C[C@H]1CN([C@@H](C)CO)C(=O)c2cc(NC(=O)C3CCCCC3)ccc2O[C@H]1CN(C)Cc1ccc(C(=O)Nc2ccccc2N)cc1	EWS-Fli inh 52 | DNA binding inactive
Cc1ccc(N/N=C2\CCS(=O)(=O)c3sccc32)cc1	none (no result: RAD54 branch)
O=C(Nc1ccc(S(=O)(=O)NC2=NCCCCC2)cc1)c1cccs1	none
CC(C)C[C@@H](CN1CCCC1CN1C(=S)NC[C@@H]1Cc1ccccc1)N1C[C@H](Cc2ccccc2)N(CC2CCCCCC2)C1=S (stereo partly drawn)	none (no result: RAD54 branch)
C[C@H](CO)N1C[C@H](C)[C@@H](CN(C)Cc2ccc(Oc3ccccc3)cc2)Oc2ccc(NS(=O)(=O)c3ccc(Cl)cc3)cc2CC1=O	EWS-Fli inh 57 | DNA binding inactive
C[C@@H]1CN([C@@H](C)CO)C(=O)Cc2cc(N(C)C)ccc2O[C@@H]1CN(C)Cc1ccccc1	EWS-Fli inh 55, CFTR F508del cor 10 | DNA binding inactive
C[C@@H]1CN([C@@H](C)CO)C(=O)Cc2cc(NC(=O)Nc3ccc(C(F)(F)F)cc3)ccc2O[C@@H]1CN(C)Cc1ccc(C(=O)Nc2ccccc2N)cc1	EWS-Fli inh 55 | DNA binding inactive
Cc1ccsc1C(=O)OCC(=O)NCCC1=CCCCC1	EWS-Fli inh 65 (no result: RAD54 branch, CFTR F508del cor) | DNA binding inactive
OC[C@H]1[C@@H](c2ccc(/C=C/c3ccccc3)cc2)[C@@H]2CN(Cc3cncnc3)CCCCN12	none (no result: INS-1E GSIS act, LGR2 inh)
Cc1ccc(S(=O)(=O)N(C)C[C@@H]2Oc3ccc(NC(=O)CCCCCC(=O)Nc4ccccc4N)cc3CC(=O)N([C@@H](C)CO)C[C@@H]2C)cc1	EWS-Fli inh 56 | DNA binding inactive
OCC1OC(n2ccc3c2ncn2ncnc32)C(O)C1O (stereo not drawn)	EWS-Fli inh 71 | DNA binding inactive
CCOc1ccc2ncc(S(=O)(=O)c3ccccc3)c(N3CCN(c4ccccc4)CC3)c2c1	none (no result: RAD54 branch)
O=c1[nH]c2ccccc2c(O)c1Cc1ccccc1	none (no result: RAD54 branch)
COc1ccc(OCC(=O)N/N=C(\C)c2cc3ccccc3o2)cc1	none (no result: RAD54 branch)
C[C@@H]1CN([C@H](C)CO)C(=O)c2cc(C#CCc3ccccc3)cnc2O[C@@H]1CN(C)Cc1cccc(F)c1	EWS-Fli inh 56 | DNA binding inactive
CC(=O)c1ccc(N=Nc2ccc(C)cc2)cc1	EWS-Fli inh 52, LGR2 inh 73 (no result: RAD54 branch, CFTR F508del cor) | DNA binding inactive
COC(=O)c1cc2nc(-c3ccc(OC)c(OC)c3)cc(C(F)(F)F)n2n1	none (no result: RAD52 anneal inh, EWS-Fli inh, CFTR F508del cor, INS-1E GSIS act, LGR2 inh)
C[C@@H]1CN([C@@H](C)CO)C(=O)c2cc(N(C)C)ccc2O[C@@H](C)CCCCO[C@@H]1CN(C)C(=O)C1CCCCC1	none
C[C@@H]1CN([C@H](C)CO)C(=O)c2cc(NC(=O)CCCCCC(=O)Nc3ccccc3N)ccc2O[C@@H]1CN(C)Cc1ccc(Cl)c(Cl)c1	EWS-Fli inh 69 | DNA binding inactive
Nc1ncn([C@@H]2O[C@H](CO)[C@@H](O)[C@H]2O)c(=O)n1	EWS-Fli inh 62, LGR2 inh inconclusive | DNA binding inactive
CS(=O)(=O)c1ccc2nc(NC(=O)Nc3cccc(Cl)c3)sc2c1	none (no result: RAD54 branch)
CN(C)c1c(N)c(=O)oc2ccccc12	none (no result: RAD54 branch)
Cc1noc(C)c1S(=O)(=O)N1CCN(c2ccc(Cl)cc2)CC1	none (no result: EWS-Fli inh)
CCCC#Cc1ccc2c(c1)O[C@@H](CN(C)C(=O)c1cnccn1)[C@@H](C)CN([C@H](C)CO)S2(=O)=O	none
O=C(COC(=O)c1ccc[nH]c1=O)NCC1CCCO1 (stereo not drawn)	none (no result: RAD52 anneal inh, EWS-Fli inh, CFTR F508del cor)
